The source made the active and inactive calls.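 Rule for the calls: active = fitted potency no more than ten times the top tested concentration; inactive = fitted potency more than ten times the top tested concentration.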
Assay: nuclear b-catenin accumulation in U2-OS cells – cell-based, PathHunter, beta-gal complementation, dry powder, orthogonal assay for GSK3b inhibitor project, dose response (AID 624088)

Row | SMILES | outcome
1 | COc1ccccc1C1C2=C(CC(C)(C)CC2=O)Nc2ccccc21 (stereo not given) | inactive
2 | Cc1[nH]nc2c1C(C1CCCCC1)C1=C(CC(C)(C)CC1=O)N2 (stereo not given) | inactive
3 | O/N=C/c1cn(-c2ccccc2)nc1-c1ccc(Cl)cc1 | inactive
4 | COc1ccc(-c2nn(-c3ccccc3)cc2C(=O)O)cc1 | inactive
5 | COc1ccccc1[C@H]1C2=C(CC(C)(C)CC2=O)Nc2n[nH]c(C(F)(F)F)c21 | inactive
6 | COc1ccccc1[C@@H]1C2=C(CC(C)(C)CC2=O)Nc2n[nH]c(C)c21 | inactive
7 | COc1ccccc1-c1c2c(nc3n[nH]c(C)c13)CCC2=O | inactive
8 | COc1ccccc1C1C2=C(CC(C)(C)CC2=O)Nc2onc(C)c21 (stereo not given) | inactive
9 | COc1ccccc1C1C(C(C)=O)=C(C)Nc2n[nH]c(C)c21 (stereo not given) | inactive
10 | Cc1[nH]nc2c1[C@H](c1ccccc1C(F)(F)F)C1=C(CC(C)(C)CC1=O)N2 | inactive
11 | Cc1[nH]nc2c1C(C)C1=C(CC(C)(C)CC1=O)N2 (stereo not given) | inactive
12 | Cc1[nH]nc2nc3c(cc12)C(=O)CC(C)(C)C3 | inactive
13 | COc1ccccc1C1C2=C(CCCC2=O)Nc2n[nH]c(C)c21 (stereo not given) | inactive
14 | COc1ccc(-c2nn(-c3ccccc3)cc2CO)cc1 | inactive
15 | COc1ccccc1C1C2=C(CC(C)(C)CC2=O)Nc2n[nH]c(-c3ccccc3)c21 (stereo not given) | inactive
16 | COc1ccccc1C1C2=C(CC3(CCCCC3)CC2=O)Nc2n[nH]c(C)c21 (stereo not given) | inactive
17 | Cc1[nH]nc2c1C(C1CC1)C1=C(CC(C)(C)CC1=O)N2 (stereo not given) | inactive
18 | COc1ccccc1C1C2=C(CCC(C)(C)C2=O)Nc2n[nH]c(C)c21 (stereo not given) | inactive
19 | Cc1[nH]nc2c1C(c1ccc(C(F)(F)F)cc1)C1=C(CC(C)(C)CC1=O)N2 (stereo not given) | inactive
20 | Cc1ccccc1C1C2=C(CC(C)(C)CC2=O)Nc2n[nH]c(C)c21 (stereo not given) | inactive
